{
  "source": "PubChem BioAssay AID686979",
  "about": "(National Center for Advancing Translational Sciences (NCATS), 2013)",
  "note": "About 50,000 (12%) of roughly 420,000 compounds were called active. Where a call stands in place of a potency, no number is given. About 26% were inconclusive and are not listed. The call rests on the fitted dose curve; in most records, active means well fitted inhibition curve with a large enough effect; inconclusive means small, poorly fitted or top-dose-only effect; inactive means flat fitted curve, though single readings scatter. Only a selection was taken, and actives are over-represented in it overall. Potency means the concentration at half of the fitted maximal effect.",
  "data": [
    {"experiment": "qHTS for Inhibitors of human tyrosyl-DNA phosphodiesterase 1 (TDP1): qHTS in cells in presence of CPT; further: nearly all actives have a fitted effect of over 55% in size", "details": "chicken DT40 Tdp1-/-;hTDP1 cells + 20 nM CPT, ATP luminescence, 48 h; series mostly up to 46.2 µM", "method_in_brief": "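Cell growth measured by CellTiter-Glo luminescence after a minimum 48 h, 37 C compound exposure with 20 nM CPT in Tdp1-knockout DT40 cells stably expressing hTDP1, seeded 400/well; qHTS titration format.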", "values": [
      {"smiles": "O=C(NCC(=O)N(c1ccccc1)C(C(=O)NCC1CCCO1)c1ccccc1)c1cccs1", "note": "(stereo not drawn)", "Potency": "inactive"},
      {"smiles": "COc1ccc(-c2csc(NC3OC(=O)c4ccccc43)n2)cc1", "note": "(stereo not drawn)", "Potency": "11.6 µM (active)"},
      {"smiles": "COc1ccc(OC)c(-c2csc(-c3cccs3)n2)c1", "Potency": "inactive"},
      {"smiles": "CCC(=O)Nc1ccc(-c2ccc(N3CCCCC3)nn2)cc1", "Potency": "inactive"},
      {"smiles": "COCCNc1cc(-c2c(C)noc2C)ncn1", "Potency": "inactive"},
      {"smiles": "COc1ccc(N2CCN(S(=O)(=O)c3ccc4c(c3)N(C(C)=O)CCO4)CC2)cc1", "Potency": "inactive"},
      {"smiles": "CCS(=O)(=O)Nc1ccc(C(=O)NCCSc2ccccc2)cc1", "Potency": "inactive"},
      {"smiles": "Cc1nc([N+](=O)[O-])nn1C12CC3CC(CC(Br)(C3)C1)C2", "Potency": "23.1 µM (active)"},
      {"smiles": "CCOC(=O)c1ccc(-c2ccc(/C=C(\\C#N)C(=O)Nc3ccc(C)cc3)o2)cc1", "Potency": "9.2 µM (active)"},
      {"smiles": "Cc1ccc(C2=CSC3=NS(=O)(=O)CCN23)cc1C", "Potency": "inactive"},
      {"smiles": "CC(=O)c1ccc(S(=O)(=O)NCc2nnnn2-c2ccccc2)cc1", "Potency": "inactive"},
      {"smiles": "Clc1cc(-c2ccc(/C=N/n3cnnc3)o2)ccc1Br", "Potency": "inactive"},
      {"smiles": "Cc1c(CN2CCC(n3nccc3NC(=O)CCc3ccccc3)CC2)cnn1C", "Potency": "inactive"},
      {"smiles": "CCc1nc(SCC(=O)NNC(=O)c2ccc(C)cc2)c2ccccc2n1", "Potency": "inactive"},
      {"smiles": "COc1cc2c(cc1CNC[C@H]1O[C@@H](n3cnc(C(N)=O)n3)[C@H](O)[C@@H]1O)OCO2", "Potency": "inactive"},
      {"smiles": "O=C1NNC(c2ccccc2)=N/C1=C\\c1ccc(Cl)cc1", "Potency": "inactive"},
      {"smiles": "Cc1ccc(Cl)c(NC(=O)CN(C)CC(=O)Nc2ccc(F)c(F)c2F)c1Cl", "Potency": "inactive"},
      {"smiles": "O=C(Cc1ccccc1)NCc1ccc(F)cc1", "Potency": "inactive"},
      {"smiles": "CCc1nc2c(=O)[nH]cnc2o1", "Potency": "inactive"},
      {"smiles": "CC1CCN(C(=O)CSc2nnc(-c3ccco3)n2N)CC1", "Potency": "inactive"},
      {"smiles": "O=C1NC(CC(=O)N2CCC(n3c(C4CCC4)nc4cccnc43)CC2)c2ccccc21", "note": "(stereo not drawn)", "activity change, negative = growth inhibition": "-6.43% [at 9.04 µM] (inactive)"},
      {"smiles": "CCC(=O)Nc1ccc(C)cc1-c1nc2ccccc2n(Cc2ccccc2)c1=O", "Potency": "inactive"},
      {"smiles": "CC12CCC(=O)N1C(C(=O)Nc1ccc(F)c(F)c1F)CS2", "note": "(stereo not drawn)", "Potency": "inactive"},
      {"smiles": "OCC1(CCc2ccccc2)CCN(Cc2ccc3nsnc3c2)CC1", "Potency": "inactive"},
      {"smiles": "Cc1cc(C)cc(NC(=O)N(C)Cc2ccccc2)c1", "Potency": "inactive"},
      {"smiles": "Cc1ccc2[nH]c(C)c(CCNC(=O)NC3CCCCC3)c2c1", "Potency": "inactive"},
      {"smiles": "Nc1nnnn1/N=C/c1cccc(Br)c1", "Potency": "inactive"},
      {"smiles": "CCc1cccc(CC)c1NC(=S)NCc1ccc2[nH]c(C)cc2c1", "Potency": "23.1 µM (active)"},
      {"smiles": "CC(C)OCCCn1c(SCC(=O)c2ccccc2)nc2c(sc3ccccc32)c1=O", "Potency": "inactive"},
      {"smiles": "CCc1ccc(Oc2coc3cc(OC(=O)c4cc5ccccc5oc4=O)ccc3c2=O)cc1", "Potency": "inactive"},
      {"smiles": "CCOC(=O)N1CCN(C(=O)C(C)NC(=O)c2ccco2)CC1", "note": "(stereo not drawn)", "Potency": "inactive"},
      {"smiles": "Cc1cc(=O)oc2cc(OC(C)C(=O)NCCc3ccc(S(N)(=O)=O)cc3)ccc12", "note": "(stereo not drawn)", "Potency": "inactive"},
      {"smiles": "Cc1nnc(NC(=O)Nc2ccc(Cl)c(Cl)c2)s1", "Potency": "23.1 µM (active)"},
      {"smiles": "COC(=O)CNC(=O)c1ccccc1F", "Potency": "inactive"},
      {"smiles": "CCOC(=O)[C@]12CCC=C1N(CCC1=CCCCC1)C(=O)[C@H](CC(=O)NCc1ccc(C)o1)C2", "Potency": "16.4 µM (active)"},
      {"smiles": "COC(=O)COc1ccc2c(=O)c(Oc3ccccc3Br)coc2c1", "Potency": "inactive"},
      {"smiles": "CC(C)OCC(O)CN1CCN(C(c2ccccc2)c2ccccc2)CC1", "note": "(stereo not drawn)", "Potency": "inactive"},
      {"smiles": "CC(C)(C)c1ccc(/C=C/C(=O)Nc2ncccn2)cc1", "Potency": "inactive"},
      {"smiles": "O=C(COC(=O)c1cccc(Cl)c1)NC1CCCCCCC1", "Potency": "inactive"},
      {"smiles": "O=C1NC(c2ccccc2)=NC1(Nc1ccccn1)C(F)(F)F", "note": "(stereo not drawn)", "Potency": "inactive"},
      {"smiles": "CCC(C)NC(=O)c1ccc(N2CCC3(CC2)OCCO3)c([N+](=O)[O-])c1", "note": "(stereo not drawn)", "Potency": "inactive"},
      {"smiles": "CC(=O)Nc1ccc2nc(NC(=O)CS(=O)(=O)c3ccc(F)cc3)sc2c1", "Potency": "inactive"},
      {"smiles": "CC(C)S(=O)(=O)c1oc(-c2ccc(F)cc2)nc1S(=O)(=O)c1ccc(F)cc1", "Potency": "0.291 µM (active)"},
      {"smiles": "CN(Cc1ccccc1)C(=O)CCC1CCN(C(=O)c2ccco2)CC1", "Potency": "inactive"},
      {"smiles": "COC(=O)c1ccc(CNC(=O)C2CCC(=O)N(Cc3ccccn3)C2)cc1", "note": "(stereo not drawn)", "Potency": "inactive"},
      {"smiles": "CC(C)NC(=O)C(c1ccc(F)cc1)N(C(=O)CCC(=O)Nc1ccccn1)c1ccccc1F", "note": "(stereo not drawn)", "Potency": "inactive"},
      {"smiles": "COc1ccccc1CNC(=O)C(=O)NCC(c1ccco1)S(=O)(=O)c1ccc(F)cc1", "note": "(stereo not drawn)", "Potency": "20.6 µM (active)"},
      {"smiles": "Cc1ccc(/C=C(\\C#N)C(=O)Nc2cccc3ncccc23)o1", "Potency": "16.4 µM (active)"},
      {"smiles": "Nc1c(-c2ccccc2)nnn1Cc1ccccc1", "Potency": "inactive"},
      {"smiles": "COc1ccc(-c2cc(-c3ccccc3)nc3c2COc2ccc(Cl)cc2-3)cc1", "Potency": "inactive"},
      {"smiles": "S=C(Nc1ccc(Br)cc1Cl)NC1CCN(Cc2ccccc2)CC1", "Potency": "18.4 µM (active)"},
      {"smiles": "Cc1ccc(/C=C2\\SC(=S)N(CCC(=O)Nc3ccc(O)cc3)C2=O)cc1", "Potency": "inactive"},
      {"smiles": "COc1ccc(N2CCN(C(=O)c3c(C)oc4nc(C)nc(N5CCCC5)c34)CC2)cc1", "Potency": "inactive"},
      {"smiles": "CC(=O)c1c(C)oc2ccc(NS(=O)(=O)c3ccc(C(=O)O)cc3)cc12", "Potency": "inactive"},
      {"smiles": "CCN1CCN(C(=O)N(Cc2ccc(Cl)cc2)S(=O)(=O)c2ccc(C)cc2)CC1", "Potency": "inactive"},
      {"smiles": "Cc1cccc(-n2ncc(C(=O)N3CCN(c4ccc(Cl)cc4)CC3)c2C2CCN(C(=O)OC(C)(C)C)CC2)c1", "Potency": "14.6 µM (active)"},
      {"smiles": "COc1ccc(C=Nc2cccc3ncccc23)cc1", "Potency": "inactive"},
      {"smiles": "COc1ccc(-n2c(C)nc3c(cnn3-c3ccc(F)cc3)c2=O)cc1", "Potency": "23.1 µM (active)"},
      {"smiles": "C=C(C)COc1ccc(-c2nc(N)ncc2-c2ccccc2OC)c(O)c1", "Potency": "inactive"},
      {"smiles": "COc1cc(NC(=O)CCS(=O)(=O)c2ccc3c(c2)oc(=O)n3C)cc(OC)c1", "Potency": "inactive"},
      {"smiles": "CCOC(=O)N1CCN(C(=S)Nc2ccc(C)cc2C)CC1", "Potency": "inactive"},
      {"smiles": "COCCNC(=O)CCCn1c(=O)c2ccccc2n(Cc2cccc([N+](=O)[O-])c2)c1=O", "Potency": "inactive"},
      {"smiles": "COc1ccc(Cl)cc1NC(=O)CN(C)CC(=O)Nc1ccc2c(c1)OCO2", "Potency": "inactive"}
    ]}
  ]
}
